Results from the supplement of paper PMC10646978.

Test system: RAW-Dual (murine macrophage reporter line)
Experiment: viability score (confluency relative to resting cells, overnight) (fraction); higher = more viable, active = viable (0.7 or more)
Conditions: modulator concentration 10 µM
Outline: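 In 384-well plates, RAW-Dual macrophages received compound at a final 10 μM overnight. Two confluency masks were then made with IncuCyte software from IncuCyte images of all imaged wells. The viability score is defined as confluency relative to resting cells. Passing the cutoff required both masks to lie above 70% of resting cells.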

Row | Compound | viability score
1 | COc1ccc(N(CC(=O)Nc2ccccc2C(F)(F)F)S(C)(=O)=O)cc1 | 0.992 (active)
2 | COC(CNC(=O)CSc1ccc(F)cc1)c1ccc(C)s1 (configuration not stated) | 0.985 (active)
3 | CCOC(=O)C1=C(C)NC2=C(C(=O)CC(C)(C)C2)C1c1ccccc1Br (configuration not stated) | 1.02 (active)
4 | CC(C=CC1=C(C)CCCC1(C)C)=CC=CC(C)=CC(=O)O | 0.986 (active)
5 | COc1ccc2c(Cl)c(C(=O)N3CCc4ccccc4C3)sc2c1 | 1.01 (active)
6 | O=C(Oc1ccc(O)c(CO)c1)c1ccccc1 | 1 (active)
7 | O=c1ccc2cc(O)c(O)cc2o1 | 0.986 (active)
